High-throughput results: PubChem BioAssay, National Center for Advancing Translational Sciences (NCATS)
Sampled rows, rich in hits. Any-hit rate of the full collection: about 2.8%.
HEK293 viab – counter-screen for SNCA expression inhibitors: cell viability | HEK-293-SNCA-luc viability, GF-AFC fluorescence, 24 h | Potency, µM (top dose mostly 57.1 µM), inactives show at the highest dose activity change, negative = cytotoxicity, hits mostly cytotoxic | hit rate 0.12% among 150,000;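 further: potency means the concentration at half of the fitted maximal effect; 0% = DMSO-treated cells and -100% = medium-only wells without cells; nearly all actives have a fitted effect of over 30% in size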
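HEK-293-SNCA-luc cells (1500/well) plated 24 h, then exposed 24 h to a dilution series; GF-AFC added 30 min at 37C, fluorescence 405/540 nm; normalised to medium-only and DMSO wells, Hill fit.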
SNCA expr inhib – inhibitors of alpha-synuclein (SNCA) gene expression; HEK-293 SNCA-luciferase knock-in, luminescence, 24 h; Potency, µM (titrated, usually from 57.2 µM), without a hit: at the highest dose activity change, negative = inhibition, hits mostly inhibitors; hit rate 0.17% among 140,000; AID 1671194;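 further: potency means the concentration at half of the fitted maximal effect; plate controls were DMSO cells for no effect and cell-free wells for full effect; nearly all actives have a fitted effect of over 45% in size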
IP6K1 inhibitor – inhibitors of human IP6K1; IP6K1 kinase, ADP-Glo luminescence, 2 h; active compounds read low; activity change, % (series mostly up to about 58 µM); hit rate 0.81% among 140,000; AID 1645851; in the data active means activity change below about -25%; further: on the % scale 0 is the no-effect control and ±100 the full control effect
Target sequence (Q92551 whole entry, looked up): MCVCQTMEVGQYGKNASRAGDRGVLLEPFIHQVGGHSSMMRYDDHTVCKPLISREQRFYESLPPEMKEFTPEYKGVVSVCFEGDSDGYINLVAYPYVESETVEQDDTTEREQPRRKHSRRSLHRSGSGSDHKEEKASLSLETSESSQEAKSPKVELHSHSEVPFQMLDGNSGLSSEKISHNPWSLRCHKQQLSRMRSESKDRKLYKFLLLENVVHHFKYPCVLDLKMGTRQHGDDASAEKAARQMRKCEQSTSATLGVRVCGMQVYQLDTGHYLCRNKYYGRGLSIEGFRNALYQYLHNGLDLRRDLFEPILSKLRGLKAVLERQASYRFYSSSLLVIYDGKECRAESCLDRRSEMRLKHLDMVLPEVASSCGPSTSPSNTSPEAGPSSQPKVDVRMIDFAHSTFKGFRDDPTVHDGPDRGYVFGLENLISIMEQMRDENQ
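ADP-Glo luminescence measures ADP made by human IP6K1 during a 2 h RT reaction with ATP/IP6 (mix at 1.3 mM/130 uM); top library doses 57.5 and 19.1 uM final.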
KDM5B inh – inhibitors of human KDM5B histone demethylase; Q9UGL1; KDM5B demethylase, FDH-coupled NADH fluorescence (FDH is formaldehyde dehydrogenase); Potency, µM (series often up to 57.7 µM), actives largely listed as inhibitors; hit rate 2.6% among 220,000; further: potency means the concentration at half of the fitted maximal effect; 0% is about no effect; nearly all actives have a fitted effect of over 70% in size
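Inhibition is measured as reduced NADH fluorescence generation from FDH coupling to formaldehyde release. Truncated KDM5BΔAP at 200 nM final acts on H3K4me3 peptide (12.5 µM in substrate mix) in pH 7.5 HEPES buffer with Tween-20, 30 min, room temperature.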
The depositor's hits bear a star; [ ] = remark or other dose. Unless noted, the call rests on the fitted dose curve; in most records, active means well fitted curve in the direction sought with a large enough effect; inconclusive means small, poorly fitted or top-dose-only effect, or another doubt; inactive means no such curve, though single readings can be large; an effect the other way counts as inactive or inconclusive.

Results for CCCCNC(=O)Cc1csc2nc(C)c(-c3cc(C)n(-c4ccc(F)cc4)n3)c(=O)n12 ?
HEK293 viab: 3%; SNCA expr inhib: -2%; IP6K1 inhibitor: 5; KDM5B inh: 28µM*

What do the screens show for `COCCNc1ccc2nnc(-c3ccccn3)n2n1`?
HEK293 viab: 9%[87.6 µM]; SNCA expr inhib: -17%[87.6 µM]; IP6K1 inhibitor: 3; KDM5B inh: inconclusive

Results for CC(=O)Nc1ccc(S(=O)(=O)[C@H]2CS(=O)(=O)C[C@@H]2N2CCCC2)cc1 ?
KDM5B inh: inactive

Results for COCc1ccc2c(c1)c(OC(C)(C)C(=O)NC(C)C)nn2Cc1cccc(OC)c1 ?
HEK293 viab: -1%[87.6 µM]; SNCA expr inhib: -4%[87.6 µM]; IP6K1 inhibitor: -8; KDM5B inh: 35µM*

How did COc1ccc(C(=O)Nc2ccc(-c3noc([C@@H]4CCCN4Cc4ccccc4C)n3)cn2)cc1 do in these assays?
HEK293 viab: -29%; SNCA expr inhib: inconclusive; IP6K1 inhibitor: -5; KDM5B inh: 32µM*

What do the screens show for `C=CCN1C(=O)c2ccccc2N2C(=O)CCC12C(=O)OCc1cc(=O)oc2cc(C)c(C)cc12` (stereo not drawn)?
KDM5B inh: inactive

How did COc1cccc(-c2nc3cnccn3c2NCCC(=O)N2CCc3ccccc32)c1 do in these assays?
HEK293 viab: 24%; SNCA expr inhib: 10%; IP6K1 inhibitor: 21; KDM5B inh: 22µM*

Results for Cc1nn(-c2ccccc2)c2c1C(C)N(C1CCN(C(=O)c3cccc(C(F)(F)F)c3)C1)C2=O (stereo not drawn) ?
IP6K1 inhibitor: 0

What do the screens show for `CN(Cc1cccnc1)C(=O)CCC[C@@H]1[C@H]2CCCN3CCC[C@@H](CN1Cc1cccnc1)[C@@H]23`?
HEK293 viab: 6%; SNCA expr inhib: -9%; IP6K1 inhibitor: 5; KDM5B inh: 22µM*

Results for COc1ccc(-c2nc(C)nc3c2CCN(Cc2ccnn2C)CC3)cc1 ?
HEK293 viab: -13%; SNCA expr inhib: -4%; IP6K1 inhibitor: 1; KDM5B inh: 20µM*

Results for CCOc1ccc(S(=O)(=O)N2CCCCC2)cc1NC(=O)Cc1n[nH]c(=O)c2ccccc12 ?
KDM5B inh: inactive

How did Cc1cc(C)c(CNC(=O)c2cc(-c3ccccc3)cc3c2OCCN3C(C)C)c(=O)[nH]1 do in these assays?
HEK293 viab: inconclusive; SNCA expr inhib: inconclusive; IP6K1 inhibitor: -15; KDM5B inh: 35µM*

How did OCCc1cnc2c(-c3nc(-c4cccnn4)no3)cnn2c1 do in these assays?
HEK293 viab: -29%; SNCA expr inhib: 12%; IP6K1 inhibitor: 27; KDM5B inh: 25µM*

How did O=C(CSc1nc(-c2ccccc2)cs1)Nc1ccc(OC(F)F)cc1 do in these assays?
KDM5B inh: inactive

What do the screens show for `CC1=C[C@@H](CN2CCN(c3cnccn3)CC2)[C@H](C(C)C)C[C@H]1Cc1nnc(-c2ccccc2)o1`?
HEK293 viab: inconclusive; SNCA expr inhib: inconclusive; IP6K1 inhibitor: -16; KDM5B inh: 28µM*

Results for COCc1nc2nccc(-c3ccc(OC)cc3F)n2n1 ?
HEK293 viab: 13%; SNCA expr inhib: -9%; IP6K1 inhibitor: -3; KDM5B inh: 28µM*

How did O=C(NCCc1noc(-c2ccccc2)n1)C1NCCc2[nH]cnc21 (stereo not drawn) do in these assays?
HEK293 viab: -14%; SNCA expr inhib: 5%; IP6K1 inhibitor: 18; KDM5B inh: 35µM*

How did COCCNC(=O)C1(C)CN(C)Cc2ccc(Nc3ccccc3)nc21 (stereo not drawn) do in these assays?
HEK293 viab: -4%[87.6 µM]; SNCA expr inhib: -15%[87.6 µM]; IP6K1 inhibitor: 12; KDM5B inh: inactive

How did CCCCNC(=O)CSc1nc2ccccc2nc1Cc1ccc(C)cc1 do in these assays?
HEK293 viab: -2%; SNCA expr inhib: 0%; IP6K1 inhibitor: -6; KDM5B inh: inactive

What do the screens show for `CCN(CC)c1cc(CCC(=O)NCCCN2CCOCC2)ccn1`?
HEK293 viab: -5%; SNCA expr inhib: -6%; IP6K1 inhibitor: -7; KDM5B inh: 25µM*

How did C1=C(CCNc2ncncc2-c2nc(-c3ccccc3)no2)CCCC1 do in these assays?
HEK293 viab: 6%; SNCA expr inhib: 17%; IP6K1 inhibitor: -6; KDM5B inh: 28µM*

How did Fc1cc(F)cc(CNc2ncncc2-c2nc(-c3ccccc3)no2)c1 do in these assays?
HEK293 viab: 8%; SNCA expr inhib: -10%; IP6K1 inhibitor: 2; KDM5B inh: inconclusive

What do the screens show for `CCCC(=O)Nc1ccc(-c2nc(N)sc2C)cc1`?
KDM5B inh: inactive

What do the screens show for `CCCS(=O)(=O)c1nc(S(=O)(=O)c2ccc(Cl)cc2)c(NCC(C)C)s1`?
KDM5B inh: inactive

Results for CCCn1nc(C(=O)N2CCN(c3ccccn3)CC2)c2ccccc2c1=O ?
KDM5B inh: inactive

Results for Nc1ccc([N+](=O)[O-])cc1NS(=O)(=O)c1ccc2ccccc2c1 ?
KDM5B inh: inactive

What do the screens show for `COc1cccc(CNC(=O)N[C@@H]2CN(c3ncccn3)C[C@H]2CN(C)C)c1`?
HEK293 viab: 8%; SNCA expr inhib: 16%; IP6K1 inhibitor: 24; KDM5B inh: 28µM*

Results for CCCNC(=O)C(C)(C)Oc1nn(Cc2ccccc2)c2ccc(COC)cc12 ?
HEK293 viab: -3%[87.6 µM]; SNCA expr inhib: 10%[87.6 µM]; IP6K1 inhibitor: -8; KDM5B inh: 32µM*

What do the screens show for `CCOc1ccc(C2(c3cccc(Br)c3)CCCCC2)cc1`?
KDM5B inh: inactive

Results for CN(C)c1ccc(-c2nnnn2[C@H]2CO[C@H]3[C@@H]2OC[C@H]3O)cc1 ?
HEK293 viab: -2%[87.6 µM]; SNCA expr inhib: 19%[87.6 µM]; IP6K1 inhibitor: 10; KDM5B inh: inactive

How did C[N+]1(CC[N+]2(C)CCCCC2)CCCCC1 do in these assays?
KDM5B inh: inactive

Results for CN(Cc1cccnc1)c1ccc2ncc(Nc3ccc(C(F)(F)F)cc3)n2n1 ?
HEK293 viab: -26%[87.6 µM]; SNCA expr inhib: inconclusive; IP6K1 inhibitor: -21; KDM5B inh: 25µM*

How did O=C(Nc1ccc(Cl)cc1Cl)c1cccn2nccc12 do in these assays?
HEK293 viab: 5%[87.6 µM]; SNCA expr inhib: 57%[87.6 µM]; IP6K1 inhibitor: -8; KDM5B inh: 32µM*

How did CC(=O)N1CC2(Cc3ccccc3N(C(C)=O)C2)C1 do in these assays?
HEK293 viab: -3%[87.6 µM]; SNCA expr inhib: -7%[87.6 µM]; IP6K1 inhibitor: -7; KDM5B inh: inactive

How did CC(C(=O)NCc1ccccc1Cl)n1ccc2cc(S(=O)(=O)N3CCCCC3)ccc21 (stereo not drawn) do in these assays?
HEK293 viab: -4%; SNCA expr inhib: -27%; IP6K1 inhibitor: 37; KDM5B inh: inactive

Results for O=C(O)CN1CCN(Cc2ccc(OCCc3ccccc3)cc2)CC1=O ?
HEK293 viab: -3%; SNCA expr inhib: 4%; IP6K1 inhibitor: 10; KDM5B inh: 25µM*
